Only some compounds are listed: those with a hit (about 2.3% of all), similar ones and a draw of the others.
Bim-Mcl-1: human Bim-Mcl-1 interaction inhibition | Q07820 | Bead-based flow cytometry, Bim peptide-Mcl-1 binding | inhibition, % at 10 µM | 0.1% of 190,000 active | AID 1009; in the data active means inhibition above about 40%;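 further: 0% = no compound tracer wells and 100% = peptide blocker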
Target sequence (Q07820 whole entry, looked up): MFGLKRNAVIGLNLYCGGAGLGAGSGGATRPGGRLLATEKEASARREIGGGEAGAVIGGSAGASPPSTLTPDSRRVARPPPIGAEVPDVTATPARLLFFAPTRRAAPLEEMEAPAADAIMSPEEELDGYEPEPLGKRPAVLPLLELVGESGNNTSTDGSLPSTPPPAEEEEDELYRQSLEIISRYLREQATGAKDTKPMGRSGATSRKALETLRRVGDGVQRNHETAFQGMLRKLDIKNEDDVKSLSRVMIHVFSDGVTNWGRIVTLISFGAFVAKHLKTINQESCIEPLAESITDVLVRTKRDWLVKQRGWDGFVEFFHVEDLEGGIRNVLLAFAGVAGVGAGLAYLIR
Mcl1-Noxa inh: disrupts binding of human Mcl-1 to Noxa peptide. Q07820. TR-FRET Mcl-1/Noxa peptide binding, 2 h. inhibition, % at 21.7 µM. 1.5% of 220,000 active. AID 1022;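 active means compounds that cut the protein-peptide binding signal by more than 50% relative to plate controls in a single-dose test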;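 further: His-tagged Mcl-1 with rhodamine Noxa BH3 peptide and terbium anti-His antibody; 0% = Mcl-1 plus Noxa peptide wells and 100% = peptide-only wells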
Bcl-xL primary: inhibitors of human Bcl-xL | AID 2129 | 0.7% of 320,000 active | inhibition, % at 10.9 µM | GST-Bcl-xL / FITC-Bim BH3 peptide fluorescence polarization;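 active means inhibition above the mean of all tested compounds plus 3 SD, cutoff set per campaign, cut at about 30% in these data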;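 further: 0% = DMSO wells and 100% = unlabeled Bim-BH3 peptide competitor; inhibitors lower millipolarization by displacing the labeled peptide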
Target sequence (Q07817 whole entry, looked up): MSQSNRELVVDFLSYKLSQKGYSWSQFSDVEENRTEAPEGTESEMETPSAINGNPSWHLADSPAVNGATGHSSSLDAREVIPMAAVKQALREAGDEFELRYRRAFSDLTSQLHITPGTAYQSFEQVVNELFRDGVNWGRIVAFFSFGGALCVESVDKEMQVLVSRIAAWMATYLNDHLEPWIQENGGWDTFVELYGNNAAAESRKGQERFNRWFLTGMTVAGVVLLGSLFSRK
MCL1 BIM primary: MCL1-BIM-BH3 interaction inhibition (human); 0.68% of 320,000 active; inhibition, % at 10.9 µM; GST-MCL1 / FITC-Bim-BH3 fluorescence polarization;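 active means inhibition above the mean inhibition of all tested compounds plus 3 SD, set per campaign, cut at about 40% in these data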;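 further: 0% = DMSO wells and 100% = unlabeled Bim-BH3 peptide control; higher means more loss of mP so more displacement of Bim peptide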
GLD-1 TGE inh: GLD-1-TGE RNA interaction inhibition (C. elegans) | Q17339 | 0.44% of 320,000 active | AID 2280 | purified GLD-1 + fluorescein TGE RNA, fluorescence polarization | inhibition, % at 5.96 µM;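 active means percent inhibition above a per-plate cutoff, the plate mean of test compounds plus 3 SD, cut at about 30% in these data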;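 further: 0% = DMSO wells with GLD-1 and probe and 100% = wells lacking GLD-1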
Mcl1-Bid inh: disrupts binding of human Mcl-1 to Bid peptide; Q07820; TR-FRET Mcl-1/Bid-Dy647 peptide binding, 1536-well; inhibition, % at 21.7 µM; 0.97% of 220,000 active;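 active means compounds that cut the binding signal by more than half at the single screening dose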;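 further: His-tagged Mcl-1 with europium anti-His antibody binding Bid BH3 peptide; 0% = Mcl-1 plus peptide wells and 100% = peptide-only wells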
Bcl-xL conf: Bcl-xL (human) inhibition, MCL1 counter-screen confirmation. shares compounds with MCL1 BIM primary. GST-Bcl-xL / FITC-Bim BH3 peptide FP binding. inhibition, % at 10.9 µM. 54% of 1,700 active. AID 2166;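 active means inhibition above a cutoff equal to the mean inhibition of all tested compounds plus 3 SD, cut at about 30% in these data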;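 further: 0% = DMSO wells and 100% = unlabeled Bim BH3 control peptide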
MCL1 inh confirm: MCL1-BIM-BH3 interaction inhibition, confirmation. AID 2168. shares compounds with MCL1 BIM primary. inhibition, % at 10.9 µM. 61% of 1,700 active. GST-MCL1 / FITC-Bim-BH3 fluorescence polarization;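 active means inhibition above the average of all tested compounds plus 3 SD, cut at about 40% in these data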;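 further: 0% = DMSO wells and 100% = unlabeled Bim-BH3 control peptide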
Starred values were filed as active, the others as inactive; / = no result given; + = active, no number.

SMILES	Bim-Mcl-1	Mcl1-Noxa inh	Bcl-xL primary	MCL1 BIM primary	GLD-1 TGE inh	Mcl1-Bid inh	Bcl-xL conf	MCL1 inh confirm
Nc1cc2c3c(cccc3c1)C(=O)N(CCN1CCCC1)C2=O	/	-57	125*	145*	36*	-21	99*	132*
CCOC(=O)c1ccccc1NC(=O)N1CCn2c(C)ccc2C1CC (configuration not stated)	0	-3	62*	63*	33*	-60	35*	39
COc1ccc(N=Nc2nc3cc(Br)c(Br)cc3n2C)c(OC)c1	-9	-13	+	+	198*	-26	176*	+
NC1=NC(=Nc2cccc(S(N)(=O)=O)c2)c2ccccc21	/	7	6	5	-4	-11	/	/
CCN(C(=O)Cn1cnc2c1c(=O)n(C)c(=O)n2C)C1CCCCC1	/	/	3	2	1	/	/	/
c1coc(-c2nnc(-c3ccco3)nn2)c1	/	/	43*	75*	8	/	39*	68*
Cc1ccc2nc3c(cc(C(=O)NCc4ccco4)c(=N)n3C3CCCC3)c(=O)n2c1	/	/	69*	83*	37*	/	74*	94*
O=C(O)COc1ccccc1C(Nc1ccccn1)c1cc(Cl)c2cccnc2c1O (configuration not stated)	-5	91*	19	79*	6	74*	27	89*
CCC1(C(=O)OC)NC(c2ccccc2OC)C2C(=O)N(C)C(=O)C21 (configuration not stated)	6	-14	58*	58*	11	-25	3	-3
C#CC[N+](C)(C)CCN1C(=O)C2C(c3ccccc3)C=CC(c3ccccc3)C2C1=O (configuration not stated)	0	3	6	3	4	2	/	/
Cc1ccc(Cl)cc1NC(=O)CCS(=O)(=O)c1cccc2nonc12	/	/	1	0	2	/	/	/
COc1ccc(C2=CC3=C(Br)C(=O)C(C)(OC(=O)c4ccco4)C(=O)C3=CO2)cc1 (configuration not stated)	/	63*	42*	54*	20	-8	35*	76*
Oc1ccc2nnc3c(Br)cnn3c2c1	/	/	175*	+	144*	/	168*	+
C/C(N)=C(/C#N)C(=O)CSc1nnc(Nc2cccc(C)c2)s1	-1	36	8	40*	9	-25	14	41*
C/C(O)=C/c1nc2ccccc2[nH]c1=O	0	4	3	2	-9	-25	/	/
O=S(=O)(c1ccc2c(c1)CCCN2)N1CCCC1	/	/	6	11	5	/	/	/
O=C(Nc1ccsc1C(=O)O)c1ccccc1Cl	/	/	10	9	-1	/	/	/
Cc1ccc(N(CC(=O)Nc2ccc3c(c2)OCCO3)S(C)(=O)=O)cc1	0	7	2	1	-1	-32	/	/
O=C(Cc1ccc2cccnc2c1)c1ccc(O)cc1O	-4	13	6	7	-2	-31	/	/
Cc1c2ccccc2nc2c(F)c(N(C)C)c(F)c(F)c12	-2	-50	114*	122*	99*	-36	120*	134*
Cc1c(Cl)cccc1NC(=O)CSc1nc2ncc(Cl)cc2[nH]1	/	/	3	4	4	/	/	/
O=C(COc1ccccc1)NC(=S)Nc1cccc([N+](=O)[O-])c1	-2	5	5	14	7	-13	/	/
CCCCc1ccc(NC(=O)Nc2cc(C)nn2C)cc1	/	/	5	68*	-6	/	-1	5
CC(C)CCNC(=O)CN(C(=O)CCC(=O)Nc1nccs1)C1CCCCC1	/	/	3	3	2	/	/	/
COc1ccccc1-c1nnc(SC/C(O)=C(\C#N)c2nc3ccccc3[nH]2)n1C1CCCCC1	-6	-47	6	-3	3	-44	/	/
SMILES	Bim-Mcl-1	Mcl1-Noxa inh	Bcl-xL primary	MCL1 BIM primary	GLD-1 TGE inh	Mcl1-Bid inh	Bcl-xL conf	MCL1 inh confirm
Cc1ccc(C(=O)O)cc1N1C(=O)c2cccc3c([N+](=O)[O-])ccc(c23)C1=O	/	/	82*	102*	50*	/	47*	76*
Oc1ccc(C2=Nn3c(nnc3-c3ccco3)SC2)cc1O	33	38	18	60*	1	-2	29	73*
Cc1ccc(SCCNC(=O)/C=C/c2ccc(Cl)cc2)cc1	-1	0	7	54*	0	-31	24	34
COc1cccc(OCC(O)CNC2CCCC2)c1 (configuration not stated)	/	/	3	1	6	/	/	/
O=C(Cc1cnn(-c2ccccc2)c1)c1ccc(O)c(O)c1O	-2	39	16	64*	2	-1	14	40
O=C(CSc1nnc(-c2ccco2)c(-c2ccco2)n1)Nc1ccccc1	-1	90*	25	60*	6	23	34*	83*
COc1cc2c3nnc(-c4ccc(F)cc4)c-3cn(Cc3ccccc3)c2cc1OC	1	-12	82*	68*	-2	-25	64*	63*
CCN1CCN(CC(=O)Nc2cc(S(=O)(=O)N3CCCCC3)ccc2Cl)CC1	/	/	/	/	-5	/	/	/
O=C(NCc1cccnc1)/C(=C/c1ccc(-c2ccc(Cl)cc2)o1)S(=O)(=O)c1ccccc1	-2	20	1	6	3	31	/	/
COc1cc(OC)cc(C(=O)NCCCCCCNC(=O)c2cc(OC)cc(OC)c2)c1	/	/	44*	48*	24	/	38*	49*
Cc1ccccc1C(=O)N=c1c(C#N)cc2c(=O)n3cccc(C)c3nc2n1Cc1ccco1	-3	3	19	15	10	-16	/	/
CCOc1ccc(-c2nnc(-c3ccccc3)o2)cc1	0	1	2	2	5	-13	/	/
Cn1c(C2CCCCC2)nc2c1c(=O)[nH]c(=O)n2Cc1ccccc1	-2	9	7	-1	5	-40	/	/
Cc1ccc2[nH]c(=O)c(C3C(C#N)=C(N)Oc4c3ccc3cccnc43)cc2c1 (configuration not stated)	0	33	13	44*	-1	60*	37*	58*
Cc1cccc(CCN(C(=O)c2csnn2)C(C(=O)NC2CCCC2)c2ccco2)c1 (configuration not stated)	/	/	4	4	-3	/	/	/
CCOC(=O)C/C(C)=N/NC(=O)CNc1cccc(Cl)c1C	0	-10	6	43*	1	-15	1	2
